{
  "source": "PubChem BioAssay AID2253",
  "about": "(Southern Research Specialized Biocontainment Screening …, 2010)",
  "note": "Screen size: about 2,200 compounds; about 1,300 (59%) were called active. The rule behind the calls is not given here. So high a share suggests a set chosen from earlier hits. Not all results are given here. Measured potencies and affinities stand elsewhere.",
  "data": [
    {"experiment": "THP-1 cell cytotoxicity, dose response, cytotoxicity control for Salmonella PhoP regulon inhibitors, S. typhimurium screen hits (AID 2253)", "settings": "THP-1 viability, CellTiter-Glo luminescence, 72 h; series mostly up to 50 µM; viability: at the top concentration", "values": [
      {"compound": "CSc1nsc(SCC(=O)Nc2ccc(C(C)=O)cc2)n1", "viability": "92% (inactive)"},
      {"compound": "CCCc1nc2c(o1)CC(CC(C)SCC)CC2=O", "note": "(centres undefined)", "viability": "99% (inactive)"},
      {"compound": "Cc1cc(Oc2ccc(-c3nnc(-c4ccccc4)o3)cc2[N+](=O)[O-])ccc1Cl", "viability": "97% (inactive)"},
      {"compound": "C=CCOc1ccc(Br)cc1/C=N/O", "viability": "89.5% (inactive)"},
      {"compound": "CCOC(=O)CCCNC(=O)COC(=O)CCC(=O)c1ccc(F)cc1", "viability": "96% (inactive)"},
      {"compound": "COc1ccccc1N1CCN(C/C(O)=C(\\C#N)c2nc(-c3ccccc3)cs2)CC1", "viability": "113% (inactive)"},
      {"compound": "Cc1cc(C)nc(NC(=O)Cc2cccs2)n1", "viability": "104% (inactive)"},
      {"compound": "Cc1oc(CC(C)C)c(CN2CCCC2)c1C(=O)O", "viability": "87.2% (inactive)"},
      {"compound": "O=C(O)C1(P(=O)(c2ccccc2)c2ccccc2)CCC1", "viability": "93.6% (inactive)"},
      {"compound": "O=C(O)CCc1nnc2n(Cc3ccc(F)cc3)c(=O)c3ccccc3n12", "viability": "94.4% (inactive)"},
      {"compound": "CC1Cc2ccccc2N1C(=O)COC(=O)c1ccc(S(=O)(=O)N(C)C)cc1", "note": "(centres undefined)", "viability": "95.1% (inactive)"},
      {"compound": "CCSc1nc(C2CC2)cc(-c2cccs2)c1C#N", "viability": "99.5% (inactive)"},
      {"compound": "Cc1ccc(-n2nc(-c3ccc(N)cc3)cc2N)cc1", "viability": "100% (inactive)"},
      {"compound": "O=c1cc(O)nc(SCc2ccccc2Cl)[nH]1", "viability": "92.7% (inactive)"},
      {"compound": "O=C(O)CCS(=O)(=O)c1ccc(-c2ccccc2)cc1", "viability": "97.2% (inactive)"},
      {"compound": "Cc1c(Cl)cccc1NC(=O)CSCC(N)=O", "viability": "97.7% (inactive)"},
      {"compound": "O=C(NC(NC(=S)Nc1ccc(Cl)cc1)C(Cl)(Cl)Cl)c1ccco1", "note": "(centres undefined)", "viability": "95.5% (inactive)"},
      {"compound": "CCC(C)NC(=O)c1cn(CC)c2cc(N3CCN(C)CC3)c(F)cc2c1=O", "note": "(centres undefined)", "viability": "83.6% (inactive)"},
      {"compound": "NC(=O)C1(NC(=O)[C@@H]2CC3(CC(c4cccc(NC(=O)[C@@H]5CCC(=O)N5)c4)=NO3)CN2C(=O)Cc2ccc(Cl)cc2)CC1", "note": "(some centres undefined)", "viability": "91.9% (inactive)"},
      {"compound": "COCCNC(=O)c1ccc(C(=O)NCCOC)s1", "viability": "114% (inactive)"},
      {"compound": "COc1cc(S(=O)(=O)N2CCCCC2)ccc1NC=O", "viability": "110% (inactive)"},
      {"compound": "O=C(CCC(=O)c1cccs1)OCC(=O)N1CCN(S(=O)(=O)c2ccccc2)CC1", "viability": "94% (inactive)"},
      {"compound": "Cc1nnc(SC(C)C(=O)Nc2ccc(S(=O)(=O)N3CCCCCC3)cc2)s1", "note": "(centres undefined)", "viability": "83.6% (inactive)"},
      {"compound": "CCOC(=O)N1CCN(C(=O)c2ccc(NC(=O)c3ccc(C)cc3)cc2)CC1", "viability": "86.7% (inactive)"},
      {"compound": "CCn1cc(C(=O)OCC(=O)Nc2ccc(S(=O)(=O)N3CCCC3)cc2)c(=O)c2ccc(C)nc21", "viability": "97.5% (inactive)"},
      {"compound": "O=C(OCC(=O)c1ccc(S(=O)(=O)N2CCCC2)cc1)C1=COCCO1", "viability": "103% (inactive)"},
      {"compound": "Cc1cc(C)c2c(=O)[nH]c(SCC(=O)Nc3ccc(N(C)C)cc3)nc2n1", "viability": "94.1% (inactive)"},
      {"compound": "Cc1cccc(C(=O)O/N=C2\\CCSc3ccc(C)cc32)c1", "viability": "82% (inactive)"},
      {"compound": "CC1(C)CC(=O)C(C=Nc2ccc(Cl)cn2)=C(O)C1", "viability": "116% (inactive)"},
      {"compound": "CN1CCN(c2cc3c(cc2F)c(=O)c(C(=O)O)cn3CCF)CC1", "viability": "86.3% (inactive)"},
      {"compound": "Cc1cc(C(=O)NCc2ccco2)no1", "viability": "96.3% (inactive)"},
      {"compound": "CC(C)(C)NS(=O)(=O)c1ccc(CCC(=O)N2CCOCC2)cc1", "viability": "92.2% (inactive)"},
      {"compound": "CCOC(=O)C1=C(c2ccccc2)N=C2SCC(=O)N2C1c1ccc(O)c(OC)c1", "note": "(centres undefined)", "viability": "89.6% (inactive)"},
      {"compound": "COc1ccc(-c2nnc(SCC(=O)NCc3ccco3)o2)cc1", "viability": "86.9% (inactive)"},
      {"compound": "COc1ccc(-c2csc(NC(=O)C3CCCO3)n2)cc1", "note": "(centres undefined)", "viability": "81.1% (inactive)"},
      {"compound": "CCN(C(C)=O)c1nc(CSc2nnc(NC(C)C)s2)cs1", "viability": "87.3% (inactive)"},
      {"compound": "COc1ccc(/C=N/NC(=O)c2ccc3c(c2)OCCO3)cc1[N+](=O)[O-]", "viability": "96.5% (inactive)"},
      {"compound": "O=C(CN1CCCCCC1)Nc1cccc(Br)c1", "viability": "84% (inactive)"},
      {"compound": "O=C(CN1CCCCC1)Nc1cccc(Br)c1", "viability": "95% (inactive)"},
      {"compound": "O=C(c1cccc(S(=O)(=O)N2CCOCC2)c1)N1CCCC1", "viability": "98.5% (inactive)"},
      {"compound": "CCOC(=O)C1=CSC2=NS(=O)(=O)CCN12", "viability": "98.7% (inactive)"},
      {"compound": "CC(=O)N1CCC(N(CCN2CCOCC2)C(=S)Nc2cccc(C)c2C)CC1", "viability": "86.5% (inactive)"},
      {"compound": "O=c1cc(CSc2nc(NCc3ccccc3)c3ccccc3n2)nc2ccc(Cl)cn12", "viability": "83.5% (inactive)"},
      {"compound": "CNc1ncc(Cc2ccccc2)s1", "viability": "98.4% (inactive)"},
      {"compound": "Cc1nc(N2CCN(Cc3ccccc3)CC2)nc2c1C(=O)CC(C)C2", "note": "(centres undefined)", "viability": "82.4% (inactive)"},
      {"compound": "CCOC(=O)c1ccc(NC(=O)Nc2cc(C)on2)cc1", "viability": "99.5% (inactive)"},
      {"compound": "CCOC(=O)Nc1ccc(C)cc1C", "viability": "91.4% (inactive)"},
      {"compound": "CCOC(=O)C1CCCN(C(=O)c2sc3nc(C)nc(N4CCOCC4)c3c2C)C1", "note": "(centres undefined)", "viability": "86.6% (inactive)"},
      {"compound": "CCCCNC(=O)Oc1cccc(N2CCCC2=O)c1", "viability": "101% (inactive)"},
      {"compound": "CCCOc1ccc(C(=O)CCC(=O)OCC(=O)N2CC(=O)Nc3ccccc32)cc1", "viability": "96.4% (inactive)"},
      {"compound": "O=S1(=O)C=CC(Nc2ccccc2)C1", "note": "(centres undefined)", "viability": "85.5% (inactive)"},
      {"compound": "CC(C)N(Cc1nc(-c2ccccc2)no1)C(=O)CN(C)S(=O)(=O)c1ccccc1", "viability": "82.1% [at 25 µM] (inactive)"},
      {"compound": "C[C@H]1COc2c(N3CCN(C)CC3)c(F)cc3c(=O)c(C(=O)O)cn1c23", "viability": "99.5% (inactive)"},
      {"compound": "Cc1ccc(Oc2nnc(-c3ccccc3)c3ccccc23)cc1", "viability": "101% (inactive)"},
      {"compound": "Cc1nc(-c2ccccc2)cc(=O)[nH]1", "viability": "96.8% (inactive)"},
      {"compound": "COC(=O)c1cc(C#N)c(Oc2cccc(C)c2C)nc1C", "viability": "88.2% (inactive)"},
      {"compound": "COc1ccc(NC(=O)ON=C2c3ccccc3-c3ccccc32)cc1", "viability": "89% (inactive)"},
      {"compound": "NC(=O)c1ccccc1N=Cc1ccccn1", "viability": "91.5% (inactive)"},
      {"compound": "Cc1ccc(C(=O)Nc2ccccc2C(N)=O)o1", "viability": "86.6% (inactive)"},
      {"compound": "Cc1scc(C(=O)O)c1-c1c(C(=O)O)csc1C", "viability": "96.9% (inactive)"},
      {"compound": "COc1cc(OC)c(C(=O)Nc2ccc(S(=O)(=O)Nc3ncccn3)cc2)cc1OC", "viability": "98.1% (inactive)"},
      {"compound": "CN(CC(=O)NCc1cccc(F)c1)C(=O)c1ccco1", "viability": "84.9% (inactive)"},
      {"compound": "COC(=O)c1ccc(Sc2ccccc2NS(=O)(=O)c2ccc(C)cc2)nc1", "viability": "91.1% (inactive)"},
      {"compound": "N/C(=N\\c1nc2ccccc2o1)NC(=O)c1ccccc1F", "viability": "94.7% (inactive)"},
      {"compound": "CCCOc1ccc(/C=N/O)cc1", "viability": "94.1% (inactive)"},
      {"compound": "O=C1CN(C(=O)COC(=O)CCC(=O)c2ccc3c(c2)OCCO3)c2ccccc2N1", "viability": "87.7% (inactive)"},
      {"compound": "CC(=O)NC12CC3CC(C1)CC(C(=O)OCC(=O)c1ccc4c(c1)OCCO4)(C3)C2", "viability": "82.9% (inactive)"},
      {"compound": "Cn1c(NCc2cccs2)nc2ccccc21", "viability": "86.8% (inactive)"},
      {"compound": "O=C(CSC1CCCCC1)Nc1ccccc1Br", "viability": "100% (inactive)"},
      {"compound": "CN1CCN(S(=O)(=O)c2ccc(N)cc2)CC1", "viability": "101% (inactive)"},
      {"compound": "COc1cc(C=O)ccc1OCCCOc1ccccc1[N+](=O)[O-]", "viability": "84.3% (inactive)"},
      {"compound": "O=C(CNC(=O)c1ccco1)OCC(=O)c1ccc2c(c1)CCCC2", "viability": "103% (inactive)"},
      {"compound": "CC(C)(C)C1CCC2(CC1)Nc1cccc3cccc(c13)N2", "viability": "112% (inactive)"},
      {"compound": "Cc1ccc(C(=O)NCC(=O)OCC(=O)N2CCCc3ccccc32)cc1", "viability": "112% (inactive)"}
    ]}
  ]
}
